This note sets out measurements from PubChem BioAssay (EPA / NIEHS).

SMILES strings stand for the structures. Where “and” joins values, the source holds several entries; their conditions need not be identical. Identical values can stand only once. Records with an inconclusive call do not appear. The source holds several records for some structures; these can differ, active in one and inactive in another. Calls of active or inactive are those of the source. The calls were made as follows: active = hit-call score of the fitted dose curve at least 0.9, where 1 is the maximum; inconclusive = response in the unintended direction; inactive = score below 0.9.

Assay [1] is described as follows: Tanguay_ZF_120hpf_BRAI_legacy: (Legacy) Oregon State University Tanguay Lab 120 Hour Post-fertilization zebrafish Assay for Brain Malformation (AID 2283641). The essentials:
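Tropical 5D wild-type zebrafish embryos exposed statically until 120 hpf at 28C, 0.64% DMSO final, sealed and dark. Brain malformation scored present/absent by brightfield at 120 hpf; dead embryos excluded. Trimethyltin chloride 5uM positive control.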

Assay [2] is described as follows: Tanguay_ZF_120hpf_PFIN_legacy: (Legacy) Oregon State University Tanguay Lab 120 Hour Post-fertilization zebrafish Assay for Pectoral Fin Malformation (AID 2283648).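 Also: each larva judged yes or no for fin defect by brightfield with dead larvae skipped.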 The essentials:
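Binary pectoral fin malformation call at 120 hpf by brightfield microscopy; 5D wild-type zebrafish, chorion removed at 4 hpf, one embryo per well from 6 hpf, static exposure at 28C; DMSO (0.64% final) as baseline.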

Assay [3] in a line: Tanguay_ZF_120hpf_CFIN_legacy: (Legacy) Oregon State University Tanguay Lab 120 Hour Post-fertilization zebrafish Assay for Caudal Fin Malformation (AID 2283649). The essentials: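 Dechorionated Tropical 5D wild-type embryos, one per well from 6 hpf, static exposure to 120 hpf at 28C in 0.64% DMSO. Caudal fin malformation scored by brightfield as present/absent; not scored in dead embryos.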

Assay [4] is described as follows: Tanguay_ZF_120hpf_CIRC_legacy: (Legacy) Oregon State University Tanguay Lab 120 Hour Post-fertilization zebrafish Assay for Circulatory Malformation (AID 2283651). The procedure, abridged: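 Binary circulatory-malformation call at 120 hpf via brightfield imaging, relative to DMSO controls. Embryos (5D strain, chorion removed) received static, light-shielded exposure at 28C.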

A short description of assay [5]: Tanguay_ZF_120hpf_SWIM_legacy: (Legacy) Oregon State University Tanguay Lab 120 Hour Post-fertilization zebrafish Assay for Swim Bladder Malformation (AID 2283654).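 Also: swim bladder malformation in each larva scored yes or no under brightfield.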 The procedure, abridged:
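Tropical 5D embryos dechorionated at 4 hpf; 1 embryo/well from 6 hpf; static, sealed, dark exposure at 28C until 120 hpf; final DMSO 0.64%; 5uM trimethyltin chloride positive control; swim bladder defect recorded yes/no; dead embryos not scored.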

The nature of assay [6]: Tanguay_ZF_120hpf_TRUN_legacy: (Legacy) Oregon State University Tanguay Lab 120 Hour Post-fertilization zebrafish Assay for Truncated Body (AID 2283655). The procedure, abridged: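 Dechorionated Tropical 5D wild-type embryos placed singly from 6 hpf and statically exposed to 120 hpf at 28C, final DMSO 0.64%. Truncated body scored as present/absent by brightfield; not scored in dead embryos.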

Assay [7] is described as follows: Tanguay_ZF_120hpf_NC_legacy: (Legacy) Oregon State University Tanguay Lab 120 Hour Post-fertilization zebrafish Assay for Notochord and Tail Malformation (AID 2283656). The procedure, abridged:
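Binary notochord-distortion calls, made by brightfield inspection, form the read-out; activity is fitted in the positive direction against DMSO. Exposure ran statically from 6 to 120 hpf at 28C with 0.64% DMSO.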

Read-out in assay [8]: Broad substrate specificity ATP-binding cassette transporter ABCG2 (Homo sapiens) (UniProt Q9UNQ0)
Nature of the assay: CLD_ABCG2_6hr: CellzDirect (CLD) Gene Expression Assay for ABC Transporter (ABCG2) at 6 hours (AID 2283660). The essentials: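 ABCG2 mRNA induction measured by qNPA chemiluminescence in human primary hepatocyte cultures, 6 h post-dose. Chemicals tested at several concentrations against a 0.2% DMSO vehicle; positive-direction fit relative to DMSO.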

Read-out in assay [9]: xenobiotic metabolism (CYP1A1), CYP1A1 (gene 1543)
Nature of the assay: CLD_CYP1A1_6hr: CellzDirect (CLD) Gene Expression Assay for xenobiotic metabolism (CYP1A1) at 6 hours (AID 2283661).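 As to AC50: potency for transcript induction above DMSO vehicle baseline.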 The procedure, abridged:
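Read-out 6 h post-dose: qNPA chemiluminescent quantitation of transcript induction against 0.2% DMSO. Cells were cultured primary human hepatocytes from two separate donor preparations; phase-contrast morphology annotated apparent cytotoxicity.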

A short description of assay [10]: Tanguay_ZF_120hpf_JAW_legacy: (Legacy) Oregon State University Tanguay Lab 120 Hour Post-fertilization zebrafish Assay for Jaw Malformation (AID 2283638). The procedure, abridged:
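Dechorionated Tropical 5D wild-type zebrafish embryos, one per well, exposed statically from 6 hpf to 120 hpf at 28C in 0.64% DMSO. Jaw malformation was scored by brightfield microscopy as present or absent. It was not scored in dead embryos.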

Assay [11] can be described thus: Tanguay_ZF_120hpf_PE_legacy: (Legacy) Oregon State University Tanguay Lab 120 Hour Post-fertilization zebrafish Assay for Pericardial Edema (AID 2283640). The essentials: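 Tropical 5D wild-type zebrafish embryos were statically exposed until 120 hpf at 28C, with 0.64% DMSO final. Pericardial edema was scored by brightfield as present or absent; endpoints were not scored in dead embryos.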

Assay [12] is described as follows: Tanguay_ZF_120hpf_SOMI_legacy: (Legacy) Oregon State University Tanguay Lab 120 Hour Post-fertilization zebrafish Assay for Somite Malformation (AID 2283647). The procedure, abridged:
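Dechorionated Tropical 5D wild-type zebrafish embryos, one per well from 6 hpf, statically exposed at 28C to 120 hpf in 0.64% DMSO; somite malformation scored present/absent by brightfield; trimethyltin 5 uM positive control; dead embryos not scored.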

Read-out in assay [13]: ABC Transporter (ABCB1), ABCB1 (gene 5243)
Kind of assay: CLD_ABCB1_6hr: CellzDirect (CLD) Gene Expression Assay for ABC Transporter (ABCB1) at 6 hours (AID 2283659).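 Also: hits raise ABCB1 transcript above the DMSO vehicle baseline.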 The essentials: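 ABCB1 transcript measured by quantitative nuclease protection assay, chemiluminescent read-out, 6 h after dosing human hepatocyte cultures (0.2% DMSO vehicle, daily redosing). Activity fitted as increase over DMSO baseline; cytotoxicity flagged by phase-contrast morphology.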

A short description of assay [14]: Tanguay_ZF_120hpf_OTIC_legacy: (Legacy) Oregon State University Tanguay Lab 120 Hour Post-fertilization zebrafish Assay for Otic Vesicle Malformation (AID 2283639). The essentials: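 Wild-type zebrafish larvae, whole-embryo exposure from early stage to 120 hpf at 28C. Binary brightfield scoring of otic vesicle morphology, fitted in the positive direction against the DMSO baseline.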

A short description of assay [15]: Tanguay_ZF_120hpf_PIG_legacy: (Legacy) Oregon State University Tanguay Lab 120 Hour Post-fertilization zebrafish Assay for Pigmentation Malformation (AID 2283650). The procedure, abridged: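 Brightfield scoring of pigmentation malformation at 120 hpf, recorded as binary present/absent per larva. Exposure: dechorionated 5D wild-type embryos, one per well, static from 6 hpf at 28C, final DMSO 0.64% (vol/vol). Dead embryos not scored.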

Broad substrate specificity ATP-binding cassette transporter ABCG2 (Homo sapiens), sequence (Q9UNQ0 whole entry, looked up): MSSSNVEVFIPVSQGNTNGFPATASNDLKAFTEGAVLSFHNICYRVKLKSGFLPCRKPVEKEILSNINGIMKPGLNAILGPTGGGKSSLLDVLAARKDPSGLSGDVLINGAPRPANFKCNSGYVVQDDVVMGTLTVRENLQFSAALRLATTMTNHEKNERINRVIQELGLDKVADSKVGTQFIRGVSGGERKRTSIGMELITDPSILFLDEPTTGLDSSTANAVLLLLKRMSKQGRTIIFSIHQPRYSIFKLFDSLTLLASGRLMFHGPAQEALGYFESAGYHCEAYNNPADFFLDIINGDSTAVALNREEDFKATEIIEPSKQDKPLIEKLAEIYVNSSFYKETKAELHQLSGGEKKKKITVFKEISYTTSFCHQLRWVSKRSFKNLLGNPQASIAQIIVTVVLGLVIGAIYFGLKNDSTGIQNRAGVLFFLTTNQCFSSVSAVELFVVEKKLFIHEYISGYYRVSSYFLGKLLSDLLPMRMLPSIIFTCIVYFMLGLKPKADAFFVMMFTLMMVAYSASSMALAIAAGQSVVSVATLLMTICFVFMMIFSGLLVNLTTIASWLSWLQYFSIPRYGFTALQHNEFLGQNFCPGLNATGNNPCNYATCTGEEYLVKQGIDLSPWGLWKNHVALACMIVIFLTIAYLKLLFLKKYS

For orientation: AC50 means the concentration at which the activity in the assay is half-maximal. For `CC(C)Oc1cc(-n2nc(C(C)(C)C)oc2=O)c(Cl)cc1Cl`, the molecule was called inactive in assay [1], in assay [2], in [3], in [4], in [5] and in assay [6]. Further, the molecule was called inactive in assay [7] and in assay [8]. In assay [9], the AC50 is 1.57 µM (active).
In the case of `CCOc1cc(Oc2ccc(C(F)(F)F)cc2Cl)ccc1[N+](=O)[O-]`, the molecule was called inactive in assay [10], in [11], in assay [12], in assay [2], in assay [3] and in assay [5]. Further, the call in [6], in assay [7], in [13] and in [8] was inactive.
As for `Cc1cc(Cl)ccc1OCC(=O)O`, the outcome in assay [10], in [14], in assay [11], in assay [1], in [12] and in [2] was inactive. For the same molecule, the molecule was classed as inactive in [3], in [15], in assay [5], in assay [6], in assay [13] and in [8]. Also, the molecule was called inactive in assay [9].
Regarding `COc1nc(C)nc(NC(=O)NS(=O)(=O)c2ccccc2CCC(F)(F)F)n1`, the molecule was called inactive in assay [13], in assay [8] and in assay [9]. Moreover, in assay [9], the AC50 is 1.9 µM (active) and 287 nM (active).
Regarding `CNC(=S)S`, the molecule was classed as inactive in assay [10], in [14], in assay [11], in assay [1], in [12] and in [2]. Also, the outcome in assay [3], in assay [15], in assay [6], in [7], in assay [8] and in assay [9] was inactive.
Take `COC(=O)C=C(C)OP(=O)(OC)OC`: the molecule was called inactive in assay [10], in assay [11], in [1], in assay [12], in assay [2] and in assay [3]. Besides, the molecule was classed as inactive in assay [15], in assay [4], in [5], in assay [6], in [8] and in assay [9].
`CN(C)C(=S)SSC(=S)N(C)C`: the call in assay [10], in assay [14], in assay [11], in assay [1], in assay [12] and in [2] was inactive. Also, the molecule was classed as inactive in assay [3], in assay [15], in assay [4], in assay [6], in assay [7] and in [13]. The result in [8] was inactive.
With `CCOP(=S)(OCC)SCn1c(=O)oc2cc(Cl)ccc21`, the call in [14], in assay [1], in [12], in assay [2], in assay [15] and in assay [4] was inactive. Further, the outcome in assay [5], in assay [6] and in [13] was inactive. Further, the AC50 in [9] is 0.36 µM (active).
